# Test results from PubChem BioAssay (Tox21).
# Where “and” joins values, the source holds several entries; their conditions need not be identical. Identical values can stand only once. Inconclusive results are not listed. A call without a number means that no potency is given here. Calls of active or inactive are those of the source. Unless noted, calls follow the shape of the dose curve; as a rule, active = well fitted curve in the direction sought with a large enough effect in the repeat runs; inconclusive = weak or mixed curves; inactive = no such curve, though single readings can be large; an effect the other way counts as inactive or inconclusive.
# Test system: not listed separately
# Assay: qHTS assay to identify small molecule antagonists of the thyroid receptor (TR) signaling pathway - cell viability counter screen (AID 743064); also: nearly all actives have a fitted effect of over 50% in size; also: potency is read from the fitted curve at half-maximal effect
# Settings: GH3.TRE-Luc viability, CellTiter-Fluor, 24 h; series mostly up to 70.3 µM
# How it was run: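 GH3.TRE-Luc rat pituitary cells dosed after 4 hr plating, co-stimulated with T3 at 1 nM final, incubated 23.5 h at 37 C. Viability measured in the same wells by CellTiter-Fluor fluorescence after 30 min further at 37 C.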
row,Structure (SMILES),Potency
1,CCCCCBr,inactive
2,Cc1ccc2c(C)cccc2c1,inactive
3,CCCCC(CC)CO[N+](=O)[O-] (stereo unspecified),inactive
4,COC(=O)C1(O)c2ccccc2-c2ccccc21,inactive
5,CCC[N+](CCC)(CCC)CCC,inactive
6,CN(C1CCCCC1)C1CCCCC1,inactive
7,CCNC(=O)NC(=O)/C(C#N)=N/OC,inactive
8,C=C(C)C(=O)OCCCCOC(=O)C(=C)C,inactive
9,CCCSP(=S)(OCC)Oc1ccc(SC)cc1 (stereo unspecified),inactive
10,CCCBr,inactive
11,CC(C)c1ccc(OP(=O)(Oc2ccc(C(C)C)cc2)Oc2ccc(C(C)C)cc2)cc1,54.9 µM (active) and 68.6 µM (active) and 30.6 µM (active)
12,CCCC1CCCCN1 (stereo unspecified),inactive
13,Clc1ccccc1,inactive
14,C[N+](C)(C)CC1CO1 (stereo unspecified),inactive
15,CCCC[N+](CCCC)(CCCC)CCCC,inactive
16,CCC1(CC)C(=O)NC(=O)NC1=O,inactive
17,CCOP(=S)(S)OCC,inactive

# Test system: not listed separately
# Assay: qHTS assay to identify small molecule antagonists of the thyroid receptor (TR) signaling pathway (AID 743065); also: nearly all actives have a fitted effect of over 55% in size; also: potency is read from the fitted curve at half-maximal effect
# Settings: GH3.TRE-Luc, T3-stimulated luciferase inhibition, 23.5 h; series mostly up to 70.3 µM
# How it was run: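 GH3.TRE-Luc rat pituitary cells carrying two TR response elements driving luciferase were plated for 4 h, given compound plus 1 nM T3 (final), and incubated 23.5 h at 37 C. ONE-Glo luminescence measured reporter inhibition; CellTiter-Fluor fluorescence tracked cytotoxicity.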
row,Structure (SMILES),Potency
1,O=[N+]([O-])c1cc(Cl)c(Cl)cc1Cl,inactive
2,CC(C)(C)NCC(O)c1ccccc1Cl (stereo unspecified),inactive
3,O=C([O-])c1ccccn1.O=C([O-])c1ccccn1.O=C([O-])c1ccccn1.[Cr+3],inactive
4,CCSCc1ccccc1OC(=O)NC,inactive
5,C=CCOC(=O)C(C)(C)OC(=O)c1cc(-n2c(=O)cc(C(F)(F)F)n(C)c2=O)ccc1Cl,inactive
6,CC(O)CN1CCN(CC(=O)[O-])CCN(CC(=O)[O-])CCN(CC(=O)[O-])CC1.[Gd+3] (stereo unspecified),inactive
7,CCCN(CCC)c1c([N+](=O)[O-])cc(C(C)C)cc1[N+](=O)[O-],61.1 µM (active)
8,Nc1c(Br)cc(Br)c2c1C(=O)c1ccccc1C2=O,inactive
9,O=P(OCC(Br)CBr)(OCC(Br)CBr)OCC(Br)CBr (stereo unspecified),27.7 µM (active) and 23.1 µM (active)
10,C=C(Cl)Cl,inactive
11,SCc1ccccc1,inactive
12,CCCC[N+]1(C)[C@@H]2CC(OC(=O)[C@H](CO)c3ccccc3)C[C@H]1[C@@H]1O[C@@H]12 (stereo partly specified),inactive
13,CN1CC[C@]23c4c5ccc(O)c4O[C@H]2[C@@H](O)CC[C@H]3[C@H]1C5,inactive
14,N#CC(C#N)=C(C#N)C#N,inactive
15,CCCC(C)(COC(N)=O)COC(=O)NC(C)C (stereo unspecified),inactive
16,C=CCOCC1CO1 (stereo unspecified),inactive
17,COCc1cnc(C2=NC(C)(C(C)C)C(=O)N2)c(C(=O)O)c1 (stereo unspecified),inactive
18,CN[C@@H](C)[C@H](O)c1ccccc1,inactive
19,COc1cc(CC(C)N)c(OC)cc1Br (stereo unspecified),35.5 µM (active) and 23.7 µM (active)

row,Structure (SMILES),Potency
1,OCCSSCCO,inactive
2,CCCCCBr,inactive
3,Cc1ccc2c(C)cccc2c1,inactive
4,CCCCC(CC)CO[N+](=O)[O-] (stereo unspecified),inactive
5,COC(=O)C1(O)c2ccccc2-c2ccccc21,inactive
6,CCC[N+](CCC)(CCC)CCC,inactive
7,CN(C1CCCCC1)C1CCCCC1,inactive
8,CCNC(=O)NC(=O)/C(C#N)=N/OC,inactive
9,C=C(C)C(=O)OCCCCOC(=O)C(=C)C,inactive
10,CCCSP(=S)(OCC)Oc1ccc(SC)cc1 (stereo unspecified),inactive
11,CCCBr,inactive
12,CC(C)c1ccc(OP(=O)(Oc2ccc(C(C)C)cc2)Oc2ccc(C(C)C)cc2)cc1,54.9 µM (active) and 54.5 µM (active) and 30.6 µM (active)
13,CCCC1CCCCN1 (stereo unspecified),inactive
14,Clc1ccccc1,inactive
15,C[N+](C)(C)CC1CO1 (stereo unspecified),inactive
16,CCCC[N+](CCCC)(CCCC)CCCC,inactive
17,CCC1(CC)C(=O)NC(=O)NC1=O,inactive
18,CCOP(=S)(S)OCC,inactive

# Test system: thyroid hormone receptor (rat, GH3 cells)
# Assay: qHTS assay to identify small molecule agonists of the thyroid receptor (TR) signaling pathway (AID 743066; calls by dose curve)
# Settings: GH3.TRE-Luc cells, TR agonist luciferase, 24 h; series mostly up to 83.9 µM
row,Structure (SMILES),Potency
1,O=[N+]([O-])c1cc(Cl)c(Cl)cc1Cl,inactive
2,CC(C)(C)NCC(O)c1ccccc1Cl (stereo unspecified),inactive
3,O=C([O-])c1ccccn1.O=C([O-])c1ccccn1.O=C([O-])c1ccccn1.[Cr+3],inactive
4,CCSCc1ccccc1OC(=O)NC,inactive
5,C=CCOC(=O)C(C)(C)OC(=O)c1cc(-n2c(=O)cc(C(F)(F)F)n(C)c2=O)ccc1Cl,inactive
6,CC(O)CN1CCN(CC(=O)[O-])CCN(CC(=O)[O-])CCN(CC(=O)[O-])CC1.[Gd+3] (stereo unspecified),inactive
7,CCCN(CCC)c1c([N+](=O)[O-])cc(C(C)C)cc1[N+](=O)[O-],inactive
8,Nc1c(Br)cc(Br)c2c1C(=O)c1ccccc1C2=O,inactive
9,O=P(OCC(Br)CBr)(OCC(Br)CBr)OCC(Br)CBr (stereo unspecified),inactive
10,C=C(Cl)Cl,inactive
11,SCc1ccccc1,inactive
12,CCCC[N+]1(C)[C@@H]2CC(OC(=O)[C@H](CO)c3ccccc3)C[C@H]1[C@@H]1O[C@@H]12 (stereo partly specified),inactive
13,CN1CC[C@]23c4c5ccc(O)c4O[C@H]2[C@@H](O)CC[C@H]3[C@H]1C5,inactive
14,N#CC(C#N)=C(C#N)C#N,inactive
15,CCCC(C)(COC(N)=O)COC(=O)NC(C)C (stereo unspecified),inactive
16,C=CCOCC1CO1 (stereo unspecified),inactive
17,COCc1cnc(C2=NC(C)(C(C)C)C(=O)N2)c(C(=O)O)c1 (stereo unspecified),inactive
18,CN[C@@H](C)[C@H](O)c1ccccc1,inactive
19,COc1cc(CC(C)N)c(OC)cc1Br (stereo unspecified),inactive

row,Structure (SMILES),Potency
1,OCCSSCCO,inactive
2,CCCCCBr,inactive
3,Cc1ccc2c(C)cccc2c1,inactive
4,CCCCC(CC)CO[N+](=O)[O-] (stereo unspecified),inactive
5,COC(=O)C1(O)c2ccccc2-c2ccccc21,inactive
6,CCC[N+](CCC)(CCC)CCC,inactive
7,CN(C1CCCCC1)C1CCCCC1,inactive
8,CCNC(=O)NC(=O)/C(C#N)=N/OC,inactive
9,C=C(C)C(=O)OCCCCOC(=O)C(=C)C,inactive
10,CCCSP(=S)(OCC)Oc1ccc(SC)cc1 (stereo unspecified),inactive
11,CCCBr,inactive
12,CC(C)c1ccc(OP(=O)(Oc2ccc(C(C)C)cc2)Oc2ccc(C(C)C)cc2)cc1,inactive
13,CCCC1CCCCN1 (stereo unspecified),inactive
14,Clc1ccccc1,inactive
15,C[N+](C)(C)CC1CO1 (stereo unspecified),inactive
16,CCCC[N+](CCCC)(CCCC)CCCC,inactive
17,CCC1(CC)C(=O)NC(=O)NC1=O,inactive
18,CCOP(=S)(S)OCC,inactive
